Assay results as given in PubChem BioAssay AID651871 (Sanford-Burnham Center for Chemical Genomics, 2012).
“And” between values parts separate entries of the source, which are not always exact repeats. Equal values may be shown once.

The compounds below were run on HL-1 (assay: cardiomyocyte survival under oxidative or metabolic stress – cell-based, panel, H9c2 and HL-1, ATP luminescence, set 2, SAR follow-up (AID 651871;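 note: cells exposed to stressor for 2 h before ATP readout; reference of the scale not given here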)). Details: H9c2/HL-1 cardiomyocytes, 2-deoxyglucose stress, with 2-deoxyglucose, run 4, at 79 µM (top of the series).
Compound `COc1ccc2nc(-c3cc(OC)c(OC)c(OC)c3)cc(C(=O)NCC(=O)Nc3ccc(C(C)=O)cc3)c2c1` has an activity (protection/inhibition) of 68.7%.
With `CCOC(=O)c1cccc(NC(=O)CNC(=O)c2cc(-c3cc(OC)c(OC)c(OC)c3)nc3ccccc23)c1` the activity (protection/inhibition) was 54.1%.
In the case of `COc1ccc2c(c1OC)C(=O)N1c3ccccc3C(=O)N(Cc3cccc(Cl)c3Cl)C21` (stereo not drawn), the activity (protection/inhibition) was 33.5% and -8.11%.
